Test results taken from the supplement of paper PMC7695840.
Counter-ions that a name gives are not always drawn.

Experiments:
[1] = system: Staphylococcus aureus MW2 delta-mecA (mecA-); assay: normalized GFP fluorescence (growth of mecA- strain) (fraction of control range); higher = more growth of mecA- strain; settings: compound concentration: 150 uM; cefoxitin: subinhibitory; fluorescent label: GFP
Method in brief: (§1)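 Compound at 150 μM (1.5% DMSO) in 1536-well plates received 5 µL/well of pre-induced S. aureus MW2 cells mixed 1:1, gene-carrying with DsRed and gene-deleted with GFP, in LB with a daily-set subinhibitory antibiotic dose, single replicate. After 20 h unshaken at 37 °C, 90% humidity, DsRed (540/590) and GFP (485/520) were measured and scaled per plate between single-strain control medians. Plates with high untreated ratios and rows with DsRed/GFP >10 were excluded.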

[2] = system: Staphylococcus aureus MW2 (mecA+); assay: normalized DsRed fluorescence (growth of mecA+ strain) (fraction of control range); higher = more growth of mecA+ strain; settings: compound concentration: 150 uM; cefoxitin: subinhibitory; fluorescent label: DsRed
Method in brief: as §1

SMILES | normalized GFP fluorescence [1] | normalized DsRed fluorescence [2]
CC(NC(C)(C)C)C(=O)c1cccc(Cl)c1 (stereo unspecified) | 0.332 | 0.882
C[N+]1(C)CCCC(OC(=O)C(O)(c2ccccc2)c2ccccc2)C1 (stereo unspecified) | 0.765 | 0.852
NCCCNCCSP(=O)(O)O | 0.429 | 0.76
N.N.[Cl][Pt][Cl] | 0.807 | 0.697
CC(C)CC(N(C)C)C1(c2ccc(Cl)cc2)CCC1 (stereo unspecified) | 0.0915 | 
O=C1CN=C(c2ccccc2Cl)c2cc([N+](=O)[O-])ccc2N1 | 0.145 | 1.02
CNC(=O)Oc1ccc2c(c1)[C@]1(C)CCN(C)[C@@H]1N2C | 0.574 | 0.687
CCCC(C)C1(CC)C(=O)NC(=S)NC1=O (stereo unspecified) | 0.288 | 0.518
NCC1(CC(=O)O)CCCCC1 | 0.647 | 0.674
CNCC(O)c1ccc(O)cc1 (stereo unspecified) [Synephrine (Oxedrine)] | 0.516 | 0.777
CC(C)N(CCC(C(N)=O)(c1ccccc1)c1ccccn1)C(C)C (stereo unspecified) | 0.541 | 0.697
Cc1cccc([C@H](C)c2c[nH]cn2)c1C [Dexmedetomidine] | 0.289 | 0.702
COC(=O)C(c1ccccc1)C1CCCCN1 (stereo unspecified) | 0.277 | 0.737
NC(=O)CN1CCCC1=O | 0.168 | 0.628
CCN(C(C)=O)c1cccc(-c2ccnc3c(C#N)cnn23)c1 | 0.782 | 0.598
CCCC(C)(COC(N)=O)COC(=O)NC(C)C (stereo unspecified) | 0.54 | 1.05

SMILES | normalized GFP fluorescence [1] | normalized DsRed fluorescence [2]
COc1ccc(OC)c(C(O)C(C)N)c1 (stereo unspecified) | 0.864 | 0.526
CNc1ccc(C(=O)CC(O)CCC(C)C2OC(=O)CC(O)CC(=O)CC(O)CC(O)CC(O)CC(O)CC3(O)CC(O)C(C(=O)OC)C(CC(O[C@@H]4O[C@H](C)[C@@H](O)[C@H](N)[C@@H]4O)/C=C/C=C/C=C/C=C/C=C/C=C/C=C/C2C)O3)cc1.COC(=O)C1C(O)CC2(O)CC(O)CC(O)CC(O)CC(O)CC(=O)CC(O)CC(=O)OC(C(C)CCC(O)CC(=O)c3ccc(N)cc3)C(C)/C=C/C=C/C=C/C=C/C=C/C=C/C=C/C(O[C@@H]3O[C@H](C)[C@@H](O)[C@H](N)[C@@H]3O)CC1O2 (stereo partly specified) | 0.675 | 0.626
N[C@@H](Cc1ccc(N(CCCl)CCCl)cc1)C(=O)O | 0.309 | 0.612
Cn1c(CCCC(=O)O)nc2cc(N(CCCl)CCCl)ccc21 [Bendamustine HCL] | 0.659 | 0.83
CN1CCN(C(=O)O[C@H]2c3nccnc3C(=O)N2c2ccc(Cl)cn2)CC1 | 0.334 | 0.793
CC(C)c1cccc(C(C)C)c1O | 0.257 | 0.882
NC(=O)C[S+]([O-])C(c1ccccc1)c1ccccc1 (stereo unspecified) | 0.716 | 0.558
C[C@]12CC[C@@H]3c4ccc(OC(=O)N(CCCl)CCCl)cc4CC[C@H]3[C@@H]1CC[C@@H]2O | 0.117 | 0.515
CN1[C@@H]2C[C@@H](OC(=O)[C@H](CO)c3ccccc3)C[C@H]1[C@@H]1O[C@@H]12 | 0.83 | 0.7
C#C[C@]1(O)CC[C@H]2[C@@H]3CCC4=CC(=O)CC[C@]4(C)[C@H]3CC[C@@]21C | 0.473 | 0.916
CNCC(=O)c1ccc(O)c(O)c1 [Adrenalone HCl] | 0.708 | 0.797
Cc1ccc(-c2nc3ccc(C)cn3c2CC(=O)N(C)C)cc1 | 0.38 | 0.527
CN1[C@@H]2CC[C@H]1C[C@@H](OC(=O)[C@H](CO)c1ccccc1)C2 | 0.693 | 0.664
c1ccc2c(c1)Nc1ccccc1S2 | 0.132 | 0.671
O=C(O[C@H]1C[C@H]2CC[C@@H](C1)[N+]21CCCC1)C(O)(c1ccccc1)c1ccccc1 [Trospium chloride (Sanctura)] | 0.723 | 0.453
